Laboratory results as given in PubChem BioAssay (NCI).
This is part of a sample that, as a whole, favours compounds with a hit. Of some 83,000 tested, about 20% had one in any assay.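 Activity criterion: percent growth below 10, measured after cells in 96-well plates were exposed to a single compound concentration for 48 hours.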 Values without a mark were called inactive. Activity calls are given as the source filed them.

Assays:
Test in all cases: NCI-60 one-dose screen, 48 h (100 = growth as untreated, 0 = no growth, -100 = all killed)
Settings in all cases: 10 µM unless noted
[1] = system: NCI-H23 lung
[2] = system: NCI-H226 lung
[3] = system: NCI-H322M lung
[4] = system: HOP-62 NSCLC
[5] = system: NCI-H460 lung
[6] = system: HOP-92 NSCLC
[7] = system: NCI-H522 lung
[8] = system: A549/ATCC NSCLC
[9] = system: 786-0 renal
[10] = system: COLO 205 colon
[11] = system: DU-145 prostate
[12] = system: K-562 leukemia
[13] = system: MALME-3M melanoma
[14] = system: MDA-MB-231 breast
[15] = system: RXF 393 renal
[16] = system: SF-268 CNS
[17] = system: SF-295 CNS
[18] = system: SF-539 CNS
[19] = system: UACC-257 melanoma
[20] = system: M14 melanoma

SMILES: CCOC(=O)c1sc2ncc(-c3ccc(OC)cc3)n2c1C
- growth [1]: 85.9%
- growth [2]: 84.3%
- growth [3]: 97.3%
- growth [4]: 91.4%
- growth [5]: 103%
- growth [6]: 92.6%
- growth [7]: 74.7%
- growth [8]: 104%
- growth [9]: 106%
- growth [10]: 105%
- growth [11]: 105%
- growth [12]: 91.2%
- growth [13]: 101%
- growth [14]: 92.4%
- growth [15]: 111%
- growth [16]: 98.1%
- growth [17]: 96.4%
- growth [18]: 91.8%
- growth [19]: 105%
- growth [20]: 95.3%

SMILES: COc1ccc(N)c(N)c1
- growth [1]: 96.4%
- growth [2]: 113%
- growth [3]: 95.4%
- growth [4]: 105%
- growth [5]: 105%
- growth [6]: 92.5%
- growth [7]: 81.4%
- growth [8]: 98.1%
- growth [9]: 102%
- growth [10]: 105%
- growth [11]: 111%
- growth [12]: 97.8%
- growth [13]: 91.7%
- growth [14]: 105%
- growth [15]: 105%
- growth [16]: 117%
- growth [17]: 99.1%
- growth [18]: 97.4%
- growth [19]: 114%
- growth [20]: 101%

SMILES: COc1ccc(-c2cc(-c3cc(OC)c(OC)c(OC)c3)nc(N3CCOCC3)c2C#N)cc1
- growth [1]: 23.4%
- growth [2]: 83.8%
- growth [3]: 93.6%
- growth [4]: 88.8%
- growth [5]: 73.8%
- growth [6]: 58.4%
- growth [7]: 59.9%
- growth [8]: 60%
- growth [9]: 61.3%
- growth [10]: 57.7%
- growth [11]: 93.5%
- growth [12]: 47.5%
- growth [13]: 126%
- growth [14]: 75.3%
- growth [15]: 52.9%
- growth [16]: 83.4%
- growth [17]: 69.5%
- growth [18]: 76.6%
- growth [19]: 74.2%
- growth [20]: 90.3%

SMILES: COc1ccc(-c2conc2-c2ccccc2)cc1
- growth [1]: 29.1%
- growth [2]: 70.5%
- growth [3]: 46.3%
- growth [4]: 42.4%
- growth [5]: 7.41% (active)
- growth [6]: 71.4%
- growth [7]: -6.84% (active)
- growth [8]: 23.3%
- growth [9]: 27%
- growth [10]: -7.37% (active)
- growth [11]: 11.5%
- growth [12]: 13.3%
- growth [13]: 56.2%
- growth [14]: 11.6%
- growth [15]: -21.8% (active)
- growth [16]: 44.6%
- growth [17]: 16.3%
- growth [18]: -23.4% (active)
- growth [19]: 71.5%
- growth [20]: 6.54% (active)

SMILES: Cc1cc(C)c(-c2c(N)cc(Br)cc2Br)c(N)c1
- growth [1]: 70.9%
- growth [2]: 76.3%
- growth [3]: 102%
- growth [4]: 39.4%
- growth [5]: 83%
- growth [6]: -6% (active)
- growth [7]: 62.9%
- growth [8]: 55.5%
- growth [9]: 45.9%
- growth [10]: 54%
- growth [11]: 71.2%
- growth [12]: 13.4%
- growth [13]: 26.9%
- growth [14]: 56.4%
- growth [15]: 10.5%
- growth [16]: 76.1%
- growth [17]: 36.7%
- growth [18]: 46.9%
- growth [19]: 66.8%
- growth [20]: 41.4%

SMILES: Cc1ccc(/C=C2\Oc3ccc(O)c(O)c3C2=O)cc1
- growth [1]: 36.6%
- growth [2]: 62.2%
- growth [3]: 58%
- growth [4]: 44.8%
- growth [5]: 43.4%
- growth [6]: 35.9%
- growth [7]: 13.6%
- growth [8]: 73.1%
- growth [9]: 52.5%
- growth [10]: 107%
- growth [11]: 46.1%
- growth [12]: 19.2%
- growth [13]: 66.1%
- growth [14]: 56.1%
- growth [15]: 27.4%
- growth [16]: 37.5%
- growth [17]: 54%
- growth [18]: 32.7%
- growth [19]: 96.6%
- growth [20]: 56.1%

SMILES: CCCC1CCC(O)(C(C)(O)C(=O)NC2C(=O)N3NCCCC3C(=O)N(O)C(C)C(=O)N3NCCCC3C(=O)N3NCC(O)CC3C(=O)NC(C)C(=O)OC2C(C)C)OC1CC (stereo not given)
- growth [1]: -85.9% (active)
- growth [2]: -53.6% (active)
- growth [3]: -90.8% (active)
- growth [4]: -76% (active)
- growth [5]: -82.4% (active)
- growth [6]: -61.5% (active)
- growth [7]: -25% (active)
- growth [8]: -66.4% (active)
- growth [9]: -78.6% (active)
- growth [10]: -89% (active)
- growth [11]: -99% (active)
- growth [12]: -61.6% (active)
- growth [13]: -71.7% (active)
- growth [14]: -66.3% (active)
- growth [15]: -54.3% (active)
- growth [16]: -82.1% (active)
- growth [17]: -85.3% (active)
- growth [18]: -95.1% (active)
- growth [19]: -83.3% (active)
- growth [20]: -60.9% (active)

SMILES: COc1cc(OCc2cccc(-c3ccc(C(O)c4nccs4)cc3)c2C)cc(OC)c1CNCCNC(C)=O (stereo not given)
- growth [1]: 98.1%
- growth [2]: 96.2%
- growth [3]: 99.1%
- growth [4]: 108%
- growth [5]: 101%
- growth [6]: 81.8%
- growth [7]: 101%
- growth [8]: 96.3%
- growth [9]: 102%
- growth [10]: 104%
- growth [11]: 111%
- growth [12]: 77.2%
- growth [13]: 86%
- growth [14]: 101%
- growth [15]: 107%
- growth [16]: 97.5%
- growth [17]: 103%
- growth [18]: 101%
- growth [19]: 99%
- growth [20]: 99.6%

SMILES: COc1cc(CCC[P+](c2ccccc2)(c2ccccc2)c2ccccc2)c(OC)c(OC)c1OC
- growth [1]: 77.9%
- growth [2]: 88.8%
- growth [3]: 83.3%
- growth [4]: 82.1%
- growth [5]: 82.2%
- growth [6]: 61.8%
- growth [7]: 71.9%
- growth [8]: 78.2%
- growth [9]: 75.3%
- growth [10]: 105%
- growth [11]: 79.6%
- growth [12]: 39.8%
- growth [13]: 53.7%
- growth [14]: 61.5%
- growth [15]: 54.2%
- growth [16]: 64.7%
- growth [17]: 82.5%
- growth [18]: 57.7%
- growth [19]: 60.7%
- growth [20]: 62%

SMILES: CCOC(=O)C1=C(N)Oc2c(sc3c(C)cccc23)C1c1ccc(Cl)cc1 (stereo not given)
- growth [1]: 28.2%
- growth [2]: 32.9%
- growth [3]: 47.3%
- growth [4]: 31.8%
- growth [5]: 13.1%
- growth [6]: 85%
- growth [7]: 23%
- growth [8]: 46.2%
- growth [9]: 35.7%
- growth [10]: 20.3%
- growth [11]: 21.6%
- growth [12]: 9.65% (active)
- growth [13]: 36.1%
- growth [14]: 49.8%
- growth [15]: -7.89% (active)
- growth [16]: 55.5%
- growth [17]: 4.92% (active)
- growth [18]: 6.36% (active)
- growth [19]: 63.4%
- growth [20]: 20.6%

SMILES: CC[C@H](C)C(=O)O[C@H]1CCC=C2C=C[C@H](C)[C@H](CC[C@@H]3CC=CC(=O)O3)[C@H]21
- growth [1]: 96.5%
- growth [2]: 107%
- growth [3]: 95.9%
- growth [4]: 99.6%
- growth [5]: 99%
- growth [6]: 42%
- growth [7]: 56.2%
- growth [8]: 85.6%
- growth [9]: 95.5%
- growth [10]: 103%
- growth [11]: 88.7%
- growth [12]: 46.4%
- growth [13]: 92.5%
- growth [14]: 97.6%
- growth [15]: 96.6%
- growth [16]: 99.2%
- growth [17]: 115%
- growth [18]: 80.5%
- growth [19]: 77.8%
- growth [20]: 76.4%

SMILES: CCCCCCn1c(-c2ccc(C(=O)O/N=C(\N)c3ccc4ccccc4c3)cc2)nc(-c2ccccc2)c1-c1ccccc1
- growth [1]: 44.3%
- growth [2]: 80.3%
- growth [3]: 83.6%
- growth [4]: 81.7%
- growth [5]: 58.5%
- growth [6]: 16%
- growth [7]: 47.9%
- growth [8]: -33.5% (active)
- growth [9]: 4.48% (active)
- growth [10]: 77.2%
- growth [11]: 53.9%
- growth [12]: -8.77% (active)
- growth [13]: 71.5%
- growth [14]: 64.4%
- growth [15]: 35.1%
- growth [16]: 51.3%
- growth [17]: 70.1%
- growth [18]: 48.8%
- growth [19]: 82.2%
- growth [20]: 72.7%

SMILES: CC(=O)OC[C@H]1OC(Sc2sc(C(=O)c3ccc(Br)cc3)c(N)c2-c2nc3ccccc3s2)[C@H](OC(C)=O)[C@@H](OC(C)=O)[C@H]1OC(C)=O (stereo not given in full)
- growth [1]: 88.4%
- growth [2]: 65.6%
- growth [3]: 91.8%
- growth [4]: 91.1%
- growth [5]: 107%
- growth [6]: 98.3%
- growth [7]: 94.1%
- growth [8]: 92.2%
- growth [9]: 94.4%
- growth [10]: 108%
- growth [11]: 110%
- growth [12]: 92.2%
- growth [13]: 98.1%
- growth [14]: 80.6%
- growth [15]: 115%
- growth [16]: 93%
- growth [17]: 97.1%
- growth [18]: 95.2%
- growth [19]: 104%
- growth [20]: 96.1%

SMILES: Cc1cc(O)c(C2=NN(c3ccc(S(N)(=O)=O)cc3)C(c3ccccc3O)C2)cc1Cl (stereo not given)
- growth [1]: -19.9% (active)
- growth [2]: 0.355% (active)
- growth [3]: 46.8%
- growth [4]: -3.51% (active)
- growth [5]: -47.9% (active)
- growth [6]: 5.49% (active)
- growth [7]: -56.8% (active)
- growth [8]: 3.15% (active)
- growth [9]: -55.7% (active)
- growth [10]: -94.4% (active)
- growth [11]: 1.2% (active)
- growth [12]: -36.6% (active)
- growth [13]: 21.8%
- growth [14]: 4.16% (active)
- growth [15]: -10.3% (active)
- growth [16]: 10.8%
- growth [17]: 58.5%
- growth [18]: -21.2% (active)
- growth [19]: 66.5%
- growth [20]: -68.5% (active)

SMILES: COc1cc(C2CC(c3cccc(Br)c3)=NN2C(C)=O)cc(OC)c1OC (stereo not given)
- growth [1]: 24.8%
- growth [2]: 28%
- growth [3]: 33%
- growth [4]: 43.7%
- growth [5]: 9.31% (active)
- growth [6]: 78.3%
- growth [7]: -13.8% (active)
- growth [8]: 29.1%
- growth [9]: 40.7%
- growth [10]: 2.52% (active)
- growth [11]: 20%
- growth [12]: 49.2%
- growth [13]: 54.2%
- growth [14]: 4.94% (active)
- growth [15]: 33.3%
- growth [16]: 55.3%
- growth [17]: 0.219% (active)
- growth [18]: -5.96% (active)
- growth [19]: 81.7%
- growth [20]: 8.38% (active)
